# Laboratory results reported in PubChem BioAssay.
# Several values for one entry are separate records, joined by “and”; a condition that tells them apart may be missing. Identical values can stand only once. Records with an inconclusive call do not appear. A structure can be active in one record and inactive in another. Activity calls are given as the source filed them. Cut-off read from the data, not from the text of the source, unless noted: active = inhibition above about 80%; inactive = the rest.
# Legend:
# [1] = EMT-state selective cytotoxicity in co-culture – imaging, PC-3E GFP, TEM4-18 mCherry, primary screen (AID 1345086;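 active = compounds killing one labelled cell type while sparing the other, by normalised counts and ratio limits, not self-fluorescent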;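 note: cells exposed to compound for 72 h before imaging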;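 for red/green cell ratio (normalised): normalised mesenchymal count divided by normalised epithelial count so high means epithelial killing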); details: PC-3E GFP / TEM4-18 mCherry co-culture, imaging cell counts, at 1 µM
# [2] = viability loss in pontine glioma line – cell-based, SU-DIPG-XVII, MIPE5.0, CellTiter-Glo, qHTS, dose response (AID 1347060; cut-off not given, nearly all actives have AC50 up to about 26 µM;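 note: cells exposed to compound for 48 hours before viability readout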); details: CellTiter-Glo ATP luminescence
# [3] = viability loss in pontine glioma line – cell-based, JHH-DIPG-1, MIPE4.0, CellTiter-Glo, qHTS, dose response (AID 1347062; cut-off not given, nearly all actives have AC50 up to about 27 µM;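 note: cells exposed to compound for two days before readout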); details: JHH-DIPG-1 viability, CellTiter-Glo ATP luminescence
# [4] = viability loss in pontine glioma line – cell-based, SU-DIPG-IV, MIPE4.0, CellTiter-Glo, qHTS, dose response (AID 1347063; cut-off not given, nearly all actives have AC50 up to about 30 µM;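 note: compound exposure lasted 48 hours before the viability readout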); details: CellTiter-Glo ATP luminescence
# [5] = viability loss in pontine glioma line – cell-based, SU-DIPG-XIII, MIPE5.0, CellTiter-Glo, qHTS, dose response (AID 1347064; cut-off not given, nearly all actives have AC50 up to about 23 µM;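 note: cells exposed to compound for 48 hours before the viability read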); details: CellTiter-Glo ATP luminescence
# [6] = viability loss in pontine glioma line – cell-based, SU-DIPG-XXV, MIPE5.0, CellTiter-Glo, qHTS, dose response (AID 1347065; cut-off not given, nearly all actives have AC50 up to about 26 µM;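 note: cells exposed to compound for 48 hours before ATP readout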); details: CellTiter-Glo ATP luminescence
# [7] = growth inhibition of DIPG cells – cell-based, MIPE4.0 library, CellTiter-Glo luminescence, qHTS (AID 1347066; cut-off not given, nearly all actives have AC50 up to about 30 µM;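 note: cells exposed to compound for 48 hours before readout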); details: SU-DIPG-VI viability, CellTiter-Glo ATP luminescence
# [8] = chitosan synthesis blockers in C. neoformans – flow cytometry, Cibacron Brilliant Red staining (AID 1347148; call rule not given here;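 note: compound exposure lasted three days at 37 degrees C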); details: Cryptococcus neoformans chitosan, stronger effect = lower value; at 10 µM unless noted
# [9] = biological target: Mitogen-activated protein kinase 7 (Homo sapiens) (UniProt Q13164); assay: Gal4-ERK5 driven luciferase induction – cell-based, HTS, primary screen (AID 1508626;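 active = luciferase signal above three times the same-plate solvent-only control wells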;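 note: luciferase driven by Gal4-ERK5 fusion binding five Gal4 sites before minimal TATA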); details: HeLa Gal4-ERK5 transactivation, 18 h, at 5 µM, stronger effect = higher value
# [10] = growth inhibition, single agent or in combination, cell-based, chromothripsis tumors, cisplatin or BGB combos (AID 1671449); details: LFS_MB_P medulloblastoma cells;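 note: cells exposed for 96 hours; 0% = vehicle DMSO and 100% = killing by high DMSO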
# [11] = growth inhibition, single agent and combos, cell-based, chromothripsis tumors, cisplatin or BGB combos (AID 1671450); details: HDN33 neuroblastoma cells, stronger effect = higher value;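 note: cells exposed to compound for four days; 0% = vehicle DMSO and 100% = cell killing by high DMSO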
# [12] = growth inhibition, single agents and combos, ICB984, cell-based, cisplatin or BGB combos, synergistic combos for chromothripsis tumors (AID 1671451; call rule not given here;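 note: cells exposed for 96 hours before readout; 0% = vehicle DMSO and 100% = killing by high DMSO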); details: ICB984 medulloblastoma cells, drug combinations, stronger effect = higher value
# [13] = growth inhibition, single agents and combos, LFS_MB_1R, cell-based, cisplatin or BGB combos, synergistic combos for chromothripsis tumors (AID 1671452); details: LFS_MB_1R medulloblastoma cells, stronger effect = higher value;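 note: cells exposed for 96 hours before readout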
# [14] = growth inhibition, single agents and combos, HTB85, cell-based, BGB or cisplatin IC20 combos, synergistic combos for chromothripsis tumors (AID 1671453); details: HTB85 osteosarcoma cells, drug combinations, stronger effect = higher value;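 note: cells exposed for 96 hours before readout; 0% = vehicle DMSO and 100% = high DMSO killing control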
# [15] = growth inhibition, single agents and combos, CRL2098, cell-based, BGB or cisplatin IC20 combos, synergistic combos for chromothripsis tumors (AID 1671454); details: CRL2098 osteosarcoma cells, drug combinations, stronger effect = higher value;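 note: cells exposed for 96 h before readout; 0% = vehicle DMSO and 100% = killing by high DMSO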
# [16] = growth inhibition, single agents and combos, HD-MB03, cell-based, BGB or cisplatin IC20 combos, synergistic combos for chromothripsis tumors (AID 1671455; in the data active = inhibition above about 83%;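 note: 0% = vehicle DMSO and 100% = high DMSO as cytotoxic control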); details: HD-MB03 medulloblastoma cells, stronger effect = higher value
# [17] = growth inhibition, single agents and combos, UWB1.289, cell-based, BGB or cisplatin combos, synergistic combos for chromothripsis tumors (AID 1671456); details: UWB1.289 ovarian carcinoma cells, stronger effect = higher value;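 note: cells exposed to compound for four days; 0% = vehicle DMSO and 100% = killing by high DMSO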
# [18] = growth inhibition, single agents and combos, LFS_MB_2R, cell-based, cisplatin combos, synergistic combos for chromothripsis tumors (AID 1671457); details: LFS_MB_2R medulloblastoma cells, stronger effect = higher value;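 note: cells exposed to compound for four days before readout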
# [19] = growth inhibition, MDA-MB-436, cell-based, BGB or cisplatin combos, synergistic combos for chromothripsis tumors (AID 1671458; call rule not given here;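 note: cells exposed for 96 hours; 0% = vehicle DMSO and 100% = killing by high DMSO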); details: MDA-MB-436 breast carcinoma growth inhibition, drug combinations, stronger effect = higher value
# [20] = UWB1.289_BRCA1 ovarian cancer growth, cell-based, BGB or cisplatin combinations (AID 1671459); details: UWB1.289 BRCA1 ovarian carcinoma, drug combinations, stronger effect = higher value
# [21] = drug combination toxicity in non-malignant astrocytes – cell-based, BGB or cisplatin IC20 combos, cytotoxicity control for chromothriptic childhood tumor combination screen (AID 1671460); details: Human astrocytes, viability inhibition, drug combinations, at 0.5 µM, stronger effect = higher value;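 note: cells exposed to compounds for 96 hours before viability readout; 0% = vehicle and 100% = killing control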
# [22] = BT084 cell growth, single and combined drugs, ICGC_MB145, cisplatin and BGB IC40 combos (AID 1671461); details: BT084 medulloblastoma cells, drug combinations, stronger effect = higher value;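 note: cells exposed to drugs for 96 hours; 0% = vehicle DMSO and 100% = high DMSO full killing control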
# [23] = RCMB18 cell growth, single agent and combined, cisplatin and BGB IC40 combos (AID 1671462); details: RCMB18 medulloblastoma cells, stronger effect = higher value;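 note: cells exposed to compound for four days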
# [24] = CRL1545 cell growth, single agent and combined, cisplatin and BGB IC20 combos (AID 1671464); details: CRL1545 osteosarcoma cells, stronger effect = higher value;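 note: cells exposed to compound for 96 hours before readout; 0% = vehicle DMSO and 100% = high DMSO killing control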
# [25] = measured here: combination with BGB IC40, at 0.05 µM
# [26] = measured here: with BGB IC20 combination, at 0.5 µM
# [27] = measured here: with cisplatin IC20 combination, at 0.5 µM
# [28] = measured here: combination with cisplatin, at 0.5 µM
# [29] = measured here: combination with cisplatin, at 5 µM
# Mitogen-activated protein kinase 7 (Homo sapiens), sequence (Q13164 whole entry, looked up, the tested form may be a part): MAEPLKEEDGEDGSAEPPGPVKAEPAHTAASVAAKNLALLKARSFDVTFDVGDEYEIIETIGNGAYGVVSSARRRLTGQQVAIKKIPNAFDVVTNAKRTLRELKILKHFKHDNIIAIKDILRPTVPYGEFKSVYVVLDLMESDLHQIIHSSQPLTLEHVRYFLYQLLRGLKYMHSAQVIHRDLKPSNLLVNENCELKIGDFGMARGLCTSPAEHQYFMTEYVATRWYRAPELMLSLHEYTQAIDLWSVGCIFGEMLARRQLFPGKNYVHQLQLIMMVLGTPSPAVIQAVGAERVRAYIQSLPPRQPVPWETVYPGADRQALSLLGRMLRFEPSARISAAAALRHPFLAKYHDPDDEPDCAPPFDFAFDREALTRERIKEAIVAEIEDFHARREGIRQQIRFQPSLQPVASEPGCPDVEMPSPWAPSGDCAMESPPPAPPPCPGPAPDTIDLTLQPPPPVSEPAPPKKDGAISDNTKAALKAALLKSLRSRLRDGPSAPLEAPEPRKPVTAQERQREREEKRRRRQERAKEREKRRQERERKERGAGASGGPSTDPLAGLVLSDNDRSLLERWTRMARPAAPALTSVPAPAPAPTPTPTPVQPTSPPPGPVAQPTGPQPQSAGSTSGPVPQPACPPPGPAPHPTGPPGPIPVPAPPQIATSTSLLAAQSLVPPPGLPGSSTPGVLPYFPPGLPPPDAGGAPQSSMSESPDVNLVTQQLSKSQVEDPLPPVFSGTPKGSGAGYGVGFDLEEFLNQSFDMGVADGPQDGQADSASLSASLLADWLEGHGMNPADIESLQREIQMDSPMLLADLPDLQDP
compound,measurement,setting,value
CC[C@@]1(O)C(=O)OCc2c1cc1n(c2=O)Cc2cc3cc(O)ccc3nc2-1,red/green cell ratio (normalised),"[1]; actives lie on both sides, counts scaled to control wells, 1 = unselective",0.94 (inactive)
same,normalised cell number,[1]; measured here: epithelial PC-3E GFP cell survival,0.31
same,normalised cell number,[1]; measured here: mesenchymal TEM4-18 mCherry cell survival,0.29
same,AC50,[2],16.6 nM (active)
same,AC50,[3],1870 nM (active)
same,AC50,[4],83.3 nM (active)
same,AC50,[5],66.1 nM (active)
same,AC50,[6],148 nM (active)
same,outcome,[7],inactive
same,fold fluorescence,[8],7.95 [at 137.2 µM] (inactive)
same,luciferase signal,[9],44 AU (inactive)
same,inhibition,"[10]; at 0.5 µM, stronger effect = higher value",25.9% (inactive) and 5.42% (inactive)
same,inhibition,"[10]; measured here: combination with BGB IC20, at 0.005 µM",4.22% and -3.99%
same,inhibition,"[10]; measured here: combination with BGB IC40, at 0.005 µM",-42.5% and -15.9%
same,inhibition,[10]; [25],-16% and -4.31%
same,inhibition,"[10]; measured here: combination with cisplatin, at 0.5 µM, stronger effect = higher value",62.8% and 48.1%
same,inhibition,"[10]; measured here: combination with cisplatin, at 5 µM, stronger effect = higher value",89.7% and 78.7%
same,inhibition,"[11]; BGB combo, at 5 µM",98.1% and 98.5%
same,inhibition,[11]; at 0.5 µM,78.7% (inactive) and 83.5% (active)
same,inhibition,"[11]; cisplatin combo, at 5 µM",96.5% and 98%
same,inhibition,[11]; [26],82.7% and 84.4%
same,inhibition,[11]; [27],71% and 81.1%
same,inhibition,"[11]; single agent, at 5 µM",96.6% and 97.8%
same,inhibition,"[12]; BGB IC20 combo, at 0.005 µM",23.2% and 34.7%
same,inhibition,"[12]; BGB IC40 combo, at 0.005 µM",40.1% and 53.7%
same,inhibition,"[12]; BGB IC40 combo, at 0.05 µM",93.9%
same,inhibition,[12]; at 0.5 µM,-30.2% (inactive) and -10.4% (inactive)
same,inhibition,"[12]; cisplatin combo, at 0.05 µM",93.6% and 93.9%
same,inhibition,"[12]; cisplatin combo, at 0.5 µM",-46.6% and -4.75%
same,inhibition,"[12]; cisplatin combo, at 5 µM",-24.4% and 16.7%
same,inhibition,"[12]; measured here: 5 uM single agent, at 5 µM",-21.1% and 2.06%
same,inhibition,[13]; at 0.5 µM,67.2% (inactive) and 79% (inactive)
same,inhibition,[13]; [25],-33.9% and 7.21%
same,inhibition,[13]; [28],83.2% and 73.4%
same,inhibition,[13]; [29],84.4% and 82.5%
same,inhibition,[14]; at 0.5 µM,99% (active) and 98.8% (active)
same,inhibition,"[14]; measured here: with BGB IC20, at 0.5 µM",97.9% and 98.3%
same,inhibition,"[14]; measured here: with BGB IC20, at 5 µM",98.2% and 98.3%
same,inhibition,"[14]; measured here: with cisplatin IC20, at 0.5 µM",99.3% and 98.9%
same,inhibition,"[14]; measured here: with cisplatin IC20, at 5 µM",99.6% and 99.7%
same,inhibition,"[14]; single agent, at 5 µM",99.5% and 99.7%
same,inhibition,[15]; at 0.5 µM,58.1% (inactive) and 64.8% (inactive)
same,inhibition,"[15]; measured here: combination with BGB at IC20, at 0.5 µM",81.9% and 74.5%
same,inhibition,"[15]; measured here: combination with cisplatin at IC20, at 0.5 µM",44.1% and 55.5%
same,inhibition,[16]; at 0.5 µM,99.4% (active) and 99.3% (active)
same,inhibition,"[16]; measured here: combo with BGB at IC20, at 0.5 µM",99.4%
same,inhibition,"[16]; measured here: combo with cisplatin at IC20, at 0.5 µM",99.4% and 99.2%
same,inhibition,[17]; at 0.5 µM,90.1% (active) and 89.5% (active)
same,inhibition,"[17]; measured here: inhibition with BGB combination, at 0.05 µM",17.9% and 40%
same,inhibition,"[17]; measured here: inhibition with cisplatin combination, at 0.05 µM",28.7% and 40.8%
same,inhibition,[18]; at 0.5 µM,21.3% (inactive) and 29.5% (inactive)
same,inhibition,[18]; [28],63.4% and 65.4%
same,inhibition,[18]; [29],76.4% and 77.8%
same,inhibition,[19]; at 0.5 µM,69.5% (inactive) and 70% (inactive)
same,inhibition,"[19]; measured here: BGB combination, at 0.5 µM",63.8% and 64.7%
same,inhibition,"[19]; measured here: BGB combination, at 5 µM",63.6% and 74.3%
same,inhibition,"[19]; measured here: cisplatin combination, at 0.5 µM",71.5% and 68.7%
same,inhibition,"[19]; measured here: cisplatin combination, at 5 µM",80.4% and 83.5%
same,inhibition,"[20]; BGB combination, concentration series, at 5 µM",96.9% and 98%
same,inhibition,[20]; at 0.5 µM,97.1% (active) and 97.8% (active)
same,inhibition,"[20]; cisplatin combination, concentration series, at 5 µM",99.8% and 104%
same,inhibition,[21],84.1% (active) and 83.3% (active)
same,inhibition,[21]; measured here: combo with BGB IC20,91.6% and 86.1%
same,inhibition,[21]; measured here: combo with cisplatin IC20,76% and 80.4%
same,inhibition,[22]; at 0.5 µM,13.5% (inactive) and 7.41% (inactive)
same,inhibition,"[22]; cisplatin combination, at 0.5 µM",46.9% and 55.3%
same,inhibition,"[22]; cisplatin combination, at 5 µM",28% and 7.98%
same,inhibition,"[22]; measured here: BGB IC40 combination 0.05 uM, at 0.05 µM",-21.8% and -8.97%
same,inhibition,"[22]; single agent, at 5 µM",42.3% and 44.7%
same,inhibition,[23]; at 0.5 µM,36.1% (inactive) and 38.1% (inactive)
same,inhibition,"[23]; cisplatin combo, at 5 µM",72.4% and 72.1%
same,inhibition,"[23]; measured here: BGB IC40 combination, at 0.05 µM",-15.2% and -13.6%
same,inhibition,[23]; [28],47.7% and 55.8%
same,inhibition,"[23]; single agent, at 5 µM",59.8% and 73%
same,inhibition,[24]; at 0.5 µM,81.7% (active) and 82.4% (active)
same,inhibition,[24]; [26],95.3% and 93.8%
same,inhibition,[24]; [27],74.8% and 76.7%
same,inhibition,"[24]; single agent, at 0.05 µM",4.98% and 48.5%
same,inhibition,"[24]; single agent, at 5 µM",99.8% and 99.9%
